The source of these data is PubChem BioAssay (EPA / NIEHS).

Records with an inconclusive call do not appear. The source made the active and inactive calls. Rule for the calls, unless noted: active = hit-call score of the fitted dose curve at least 0.9, where 1 is the maximum; inconclusive = response in the unintended direction; inactive = score below 0.9.

Chain of Retinoic acid receptor alpha (Homo sapiens) (P10276 whole entry, looked up): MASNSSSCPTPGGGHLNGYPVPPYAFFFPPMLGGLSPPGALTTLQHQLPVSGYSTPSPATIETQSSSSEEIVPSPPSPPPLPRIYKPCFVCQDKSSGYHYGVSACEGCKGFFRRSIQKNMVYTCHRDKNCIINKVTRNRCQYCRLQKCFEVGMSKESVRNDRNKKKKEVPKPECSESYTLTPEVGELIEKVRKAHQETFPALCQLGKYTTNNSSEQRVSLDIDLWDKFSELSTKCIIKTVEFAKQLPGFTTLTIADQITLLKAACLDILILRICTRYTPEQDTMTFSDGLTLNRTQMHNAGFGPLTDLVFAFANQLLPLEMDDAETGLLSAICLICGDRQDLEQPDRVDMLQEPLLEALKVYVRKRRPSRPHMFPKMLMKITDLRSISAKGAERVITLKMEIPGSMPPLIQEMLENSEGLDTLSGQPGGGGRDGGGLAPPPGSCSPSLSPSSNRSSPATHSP

Read-out in one test: Intercellular Adhesion Molecule 1 (ICAM1), ICAM1 (gene 3383)
Nature of the test: BSK_3C_ICAM1: BioMAP Diversity Plus: 3C Assay for Intercellular Adhesion Molecule 1 (ICAM1) Biomarker Activity (AID 2283003; active = hit-call score of the fitted dose curve at least 0.9, where 1 is the maximum; inactive = score below 0.9). The conditions noted are these: primary human endothelial cells (HUVEC); actives raise or lower the signal. In outline: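 Chemicals are dosed onto primary human umbilical vein endothelium (3C system). After 24 h, ICAM-1 is measured by ELISA, and responses are fitted bidirectionally relative to DMSO.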
In the case of `CC(C)Oc1ccccc1O`, the result was inactive.
On the same count and under the same terms, the same measure for `CC[Si](OC(C)=O)(OC(C)=O)OC(C)=O`: “inactive”; for `CCCCCCCCCCCCCCCCCC(=O)OCC(CC)CCCC` (stereo unspecified): “inactive”.

A further test deals with human Retinoic Acid Receptor beta (RARb), RARB (gene 5915) (UniProt P10826). Nature of the test: ATG_RARb_TRANS: Attagene TRANS-FACTORIAL HepG2 Assay for human Retinoic Acid Receptor beta (AID 2283004).
Chain of human Retinoic Acid Receptor beta (RARb), RARB (gene 5915) (P10826 whole entry, looked up): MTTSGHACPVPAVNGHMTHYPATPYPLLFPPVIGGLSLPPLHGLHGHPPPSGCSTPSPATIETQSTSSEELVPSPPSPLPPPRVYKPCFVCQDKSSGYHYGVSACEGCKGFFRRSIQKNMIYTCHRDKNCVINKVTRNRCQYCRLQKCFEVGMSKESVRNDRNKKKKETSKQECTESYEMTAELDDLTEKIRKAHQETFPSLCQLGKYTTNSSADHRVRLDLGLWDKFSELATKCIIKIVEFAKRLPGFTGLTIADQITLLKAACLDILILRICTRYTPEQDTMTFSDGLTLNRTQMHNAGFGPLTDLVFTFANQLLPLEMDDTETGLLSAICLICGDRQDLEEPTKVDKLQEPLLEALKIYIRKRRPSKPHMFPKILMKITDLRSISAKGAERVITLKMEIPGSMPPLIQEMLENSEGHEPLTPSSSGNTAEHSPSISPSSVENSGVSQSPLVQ
Conditions: not given
The method, boiled down: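 Transient transfection of HepG2 with multiple reporter units → chemical dosing, 24 h → total RNA isolation → RT with oligo(dT) → reporter-specific PCR, 6-FAM primer extension, HpaI digest → capillary electrophoresis. Positive direction vs DMSO control.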
`Cc1cccc(C)c1[N+](=O)[O-]`: the compound was called inactive.
Consider `COC(C)CCO` (stereo unspecified), for which the compound was called inactive.
On the same count and under the same terms, the value for `CCCCCCOC(=O)CCCCC` was “inactive”.
Take `C=O`: the outcome was inactive.
As for `CO[Si](CCCn1c(=O)n(CCC[Si](OC)(OC)OC)c(=O)n(CCC[Si](OC)(OC)OC)c1=O)(OC)OC`, the call was inactive.

The next test concerns the target Retinoic acid receptor alpha (Homo sapiens) (UniProt P10276). Nature of the test: ATG_RARa_TRANS: Attagene TRANS-FACTORIAL HepG2 Assay for human Retinoic Acid Receptor alpha (RARa) (AID 2283005).
Conditions: not given
The method, boiled down:
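HepG2 cells transiently transfected with multiple reporter units expressing chimeric RARα-GAL4 fusion, with GAL4-UAS-driven reporters. After 24 h compound exposure, reporter mRNA induction quantified by RT-PCR and capillary electrophoresis with fluorescent labeling; gain-of-signal fitted relative to DMSO control.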
For the compound `Cc1cccc(C)c1[N+](=O)[O-]`, the outcome was inactive.
With `COC(C)CCO` (stereo unspecified), the compound was called inactive.
On the same count and under the same terms, the same measure for `CCCCC[Si](OCC)(OCC)OCC`: “inactive”.
With `CCCCCCOC(=O)CCCCC`, the result was inactive.
Take `C=O`: the call was inactive.
Regarding `CN1Cc2c(N)cccc2C(c2ccccc2)C1` (stereo unspecified), the result was inactive.
Turning to `CC1(C)OC[C@@H]2O[C@@]3(C(=O)O)OC(C)(C)O[C@H]3[C@@H]2O1`, the compound was called inactive.
Turning to `CCCCNC(=O)NS(=O)(=O)c1ccc(N)cc1`, the outcome was inactive.
